Gal4-VP16 FLuc: VP16 counterscreen qHTS for inhibitors of ROR gamma transcriptional activity | AID 2546, 2010 | Potency, µM (titrated, usually from 53.6 µM), usual class: inhibitors | 3.5% of 310,000 active | Drosophila S2 Gal4-VP16 UAS-luciferase, luminescence, 20 h;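 note: Gal4-VP16 expression switched on by copper sulfate through the metallothionein promoter; nearly all actives have a fitted effect of over 50% in size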
KinaseGlo FLuc: Counterscreen for Luciferase (Kinase-Glo TM) Inhibition. Luciferin 4-monooxygenase (Photuris pensylvanica), Q27757. Kinase-Glo luciferase, ATP luminescence, 8 min. Potency, µM (highest dose often 38.3 µM), hits mostly inhibitors. 0.28% of 200,000 active. AID 1379, 2008; note: nearly all actives have a fitted effect of over 60% in size
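Light output from Kinase-Glo luciferase with luciferin and 10 uM ATP in 50 mM imidazole pH 7.2, KCl, MgCl2, Tween 20, BSA; compound pin-delivered, 8-min ambient incubation, then luminescence read.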
RORg inh: qHTS for inhibitors of ROR gamma transcriptional activity. Nuclear receptor ROR-gamma (Mus musculus), P51450. Drosophila S2 Gal4-RORgamma UAS-luciferase reporter, 20 h. Potency, µM (top dose mostly 53.6 µM), hits mostly inhibitors. 5.4% of 310,000 active. AID 2551, 2010; note: nearly all actives have a fitted effect of over 60% in size
Target sequence (P51450 whole entry, looked up, the tested form may be a part): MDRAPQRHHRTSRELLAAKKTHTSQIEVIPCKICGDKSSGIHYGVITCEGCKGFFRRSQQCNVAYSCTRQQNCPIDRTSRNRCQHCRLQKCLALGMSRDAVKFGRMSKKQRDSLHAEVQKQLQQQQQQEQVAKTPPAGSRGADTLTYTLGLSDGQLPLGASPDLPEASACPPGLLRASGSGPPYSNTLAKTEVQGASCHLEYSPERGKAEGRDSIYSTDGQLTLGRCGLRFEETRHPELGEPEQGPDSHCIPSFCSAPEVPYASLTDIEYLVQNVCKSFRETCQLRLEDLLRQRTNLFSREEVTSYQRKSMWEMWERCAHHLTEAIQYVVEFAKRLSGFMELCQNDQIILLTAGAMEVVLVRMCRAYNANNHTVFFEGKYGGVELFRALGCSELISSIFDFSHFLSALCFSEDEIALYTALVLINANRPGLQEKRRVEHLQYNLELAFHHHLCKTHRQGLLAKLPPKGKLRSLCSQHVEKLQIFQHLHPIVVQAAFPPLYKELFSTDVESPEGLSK
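Drosophila Schneider cells stably carrying a metallothionein-driven Gal4 DBD–ROR gamma fusion and a UAS-Photinus luciferase reporter were exposed to compound for 1 hr, then induced with copper sulfate (700 uM final) for 20 hr at ambient temperature before luminescence reading.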
Of the large screens only hits and unclear results are named; the others gave an inactive call. A selection: hits, their analogues and other compounds. The true share with any hit is near 6.2%. Calls come from the whole dose curve; as a rule, active = well fitted curve in the direction sought with a large enough effect; inconclusive = small, poorly fitted or top-dose-only effect, or another doubt; inactive = no such curve, though single readings can be large; an effect the other way counts as inactive or inconclusive.

Cc1ccccc1C(=O)O/N=C(\N)c1ccccc1	Gal4-VP16 FLuc 10µM, RORg inh 7.1µM (no result: KinaseGlo FLuc)
S=C(NCc1cccc(Cl)c1)NCc1ccco1	Gal4-VP16 FLuc inconclusive (no result: KinaseGlo FLuc)
C=CCNC(=O)NC(=O)CSc1nnc(C(F)(F)F)n1C	none
CCOC(=O)C1CCN(S(=O)(=O)c2ccc(OC)c(C(=O)N3CCCCC3)c2)CC1	none (no result: KinaseGlo FLuc)
Cc1cccc(S(=O)(=O)Nc2ccc(-c3nc4ccc(C)cc4s3)cc2)c1	RORg inh 5.62µM
COc1ccc2ccccc2c1/C=N/NC(=S)Nc1cc(S(=O)(=O)N2CCOCC2)ccc1N1CCOCC1	Gal4-VP16 FLuc 10µM, RORg inh 2.8µM
COc1ccc(OC)c(NC(=S)NCc2ccccc2OC)c1	RORg inh 7.1µM
C=CCNC(=O)C(=O)Nc1cc2c3c(c1)CCC(=O)N3CCC2	none (no result: KinaseGlo FLuc)
Nc1ccc(-c2nc3ccc(N)cc3s2)cc1	Gal4-VP16 FLuc 7.9µM, RORg inh inconclusive (no result: KinaseGlo FLuc)
O=C1CCCN1CCCNC(=S)Nc1cccc2ccccc12	none
Cc1ccc(O)c(Sc2cc(C)ccc2O)c1	Gal4-VP16 FLuc 13µM, RORg inh inconclusive
Cc1csc(NC(=O)C2COc3ccccc3O2)n1 (stereo not drawn)	Gal4-VP16 FLuc 11µM, RORg inh 14µM
Cc1ccc(S(=O)(=O)N(C)CC(=O)NCCCn2ccnc2)cc1	none (no result: KinaseGlo FLuc)
O=c1c2ccccc2nc(-c2ccc(Cl)c(Cl)c2)n1O	Gal4-VP16 FLuc inconclusive, RORg inh inconclusive
Cc1cccc(NNC(N)=S)c1C	Gal4-VP16 FLuc inconclusive, RORg inh 10µM (no result: KinaseGlo FLuc)
COCCNC(=S)Nc1cc2oc3ccccc3c2cc1OC	Gal4-VP16 FLuc 7.1µM, RORg inh 5.6µM (no result: KinaseGlo FLuc)
CCC(C)(C)C(=O)Nc1cc([N+](=O)[O-])ccc1Cl	none
O=C(CCc1ccccc1)NCCSCc1c(F)cccc1Cl	Gal4-VP16 FLuc 7.9µM, RORg inh inconclusive
CC(C)C(N)C(=O)NC(Cc1c[nH]c2ccccc12)C(=O)O (stereo not drawn)	none
CCOC(=O)c1c(NC(=O)CNC2CCCCC2)sc(C)c1C	RORg inh 1.4µM
CC1=NN(C(N)=S)C(=O)C1N=Nc1ccccc1O (stereo not drawn)	none (no result: KinaseGlo FLuc)
CCCn1cnc2sc(CC)cc2c1=O	none
Cc1ccc(/C=N\NC(=O)CC(=O)NCCc2ccccc2)cc1	RORg inh inconclusive (no result: KinaseGlo FLuc)
CCN(CC)c1ccc(S(=O)(=O)N2CCOCC2)cc1NS(C)(=O)=O	none
Clc1ccc(C2C3=C(Nc4ncnn42)c2ccccc2CC3)cc1 (stereo not drawn)	Gal4-VP16 FLuc inconclusive, RORg inh 14µM
CC(C)Cn1c2c(c(O)c(C(=O)Nc3ccc(F)cc3)c1=O)CCCC2	none (no result: KinaseGlo FLuc)
CSc1ccc(NC(=O)Nc2cccn(Cc3ccccc3)c2=O)cc1	Gal4-VP16 FLuc inconclusive, RORg inh inconclusive
COC(=O)C1=C[C@@H](C(=O)OC)[C@@H]2C3=C(C(=O)C2(C)C)[C@H](c2ccccc2)[C@@H]2C(=O)N(c4ccccc4)C(=O)[C@@H]2[C@@H]3C1	none (no result: KinaseGlo FLuc)
Clc1cccc(-c2ccc(CNCc3ccccn3)o2)c1	Gal4-VP16 FLuc inconclusive, RORg inh 11.2µM (no result: KinaseGlo FLuc)
Nc1nn(-c2cccc(F)n2)cc1-c1ccccc1	Gal4-VP16 FLuc inconclusive
C=CCn1c(SCC(=O)Nc2ccc3c(c2)OCO3)nnc1-c1ccccc1O	none
O=C(CCCOc1ccc(Cl)cc1Cl)N/N=C/c1ccccc1	Gal4-VP16 FLuc inconclusive
CCN(Cc1ccccc1)c1ccc(/C=N/NC(=O)c2cccc(S(=O)(=O)N3CCOCC3)c2)cc1	Gal4-VP16 FLuc 7.9µM, RORg inh 6.3µM
COc1ccc(Cn2c(S(=O)(=O)CC(N)=O)nc3ccccc32)cc1[N+](=O)[O-]	RORg inh inconclusive (no result: KinaseGlo FLuc)
NS(=O)(=O)c1ccc(CCNC(=O)c2cnc(Cl)c(Cl)c2)cc1	none (no result: KinaseGlo FLuc)
CCCn1c(-c2ccc(F)cc2)nc2c(NCCCN(C)C)nc(C)nc21	none
C/C(=N\OC(=O)c1c(-c2ccccc2Cl)noc1C)c1ccncc1	none
CC(C)(C)OC(=O)CC12CCCCC1NC(=O)O2 (stereo not drawn)	none (no result: KinaseGlo FLuc)
CNC(=S)N/N=C(\C)c1ccc(Cl)s1	Gal4-VP16 FLuc 1.1µM, RORg inh 0.4µM
Cc1ccc(NC(=O)N2CCCC2C(=O)NCCc2ccccc2)cc1 (stereo not drawn)	none
O=C(C1CCC(=O)N(C2CCCC2)C1)N1CCN(Cc2cccc(F)c2)CC1 (stereo not drawn)	none (no result: KinaseGlo FLuc)
CN1C=CC(=CC=C2C=CC(=O)C=C2)C=C1	none (no result: KinaseGlo FLuc)
Cc1nc(=S)n(-c2ccccc2)[nH]1	Gal4-VP16 FLuc inconclusive, RORg inh inconclusive
CN(C)N1C(=O)CC(NNC(=O)c2ccncc2)C1=O (stereo not drawn)	none
O=S(=O)(Nc1ccc2ccccc2n1)c1ccc2c(c1)CCO2	RORg inh inconclusive (no result: KinaseGlo FLuc)
O=C(CNC(=O)c1cccc(F)c1)N/N=C/c1cccnc1	none (no result: KinaseGlo FLuc)
CCc1cc(C(=O)NNC(=S)Nc2ccccc2C)cs1	Gal4-VP16 FLuc inconclusive
COc1ccc(CNC(=O)NCCc2c[nH]c3ccccc23)cc1	none (no result: KinaseGlo FLuc)
O=C1c2ccccc2C(=O)N1CCCc1nc2ccccc2c(=O)n1-c1cccnc1	Gal4-VP16 FLuc inconclusive
COc1ccc(NC(=S)Nc2ccccc2SC)c(OC)c1	Gal4-VP16 FLuc inconclusive, RORg inh 11µM
CCOC(=O)c1c(C)nsc1NC(=O)C1CCCCC1	none (no result: KinaseGlo FLuc)
COc1cc(/C=C/c2ccccc2)oc(=O)c1	none (no result: KinaseGlo FLuc)
CNc1ccccc1C(C)(C)c1cc(-c2cccc(OC)c2)no1	Gal4-VP16 FLuc inconclusive, RORg inh 1.4µM
CCOC(=O)Cn1nc(/C=C/c2ccccc2)ccc1=O	Gal4-VP16 FLuc 14µM
O=C(/C=C/NNC(=O)c1ccccc1)c1ccccc1	Gal4-VP16 FLuc inconclusive, RORg inh 7.94µM
CC(C)(C)N1C(=O)[C@H]2[C@@H]3[C@H](O)[C@H](O)CC(=O)[C@H]3CC[C@H]2C1=O	none (no result: KinaseGlo FLuc)
O=C(NCc1ccc(F)cc1)c1cc(-c2ccncc2)nc2ccccc12	none (no result: KinaseGlo FLuc)
CN(C(=S)NC(=O)CCCOc1ccc(Cl)cc1Cl)c1ccccc1	RORg inh 5.6µM
CCn1c(CCNC(=O)c2ccco2)nc2ccccc21	none (no result: KinaseGlo FLuc)
COc1ccc(COC(=O)N/N=C2/C[C@@H](O)[C@@H](O)[C@@H]3[C@@H]4C(=O)N(C(C)(C)C)C(=O)[C@H]4CC[C@H]23)cc1	none (no result: KinaseGlo FLuc)
O=C1CN(Cc2cc(=O)oc3cc4c(cc23)CCC4)CCN1	none
CCn1c(CCCOc2ccc(Cl)cc2Cl)nnc1SCC(=O)Nc1cccc(F)c1	none
CN1/C(=C\C(=O)COC(=O)CNC(=O)c2ccc3ccccc3c2)C(C)(C)c2ccccc21	Gal4-VP16 FLuc inconclusive, RORg inh inconclusive
CN(Cc1cc(=O)n2ccsc2n1)Cc1nc2ccccc2c(=O)[nH]1	Gal4-VP16 FLuc inconclusive, RORg inh 7.94µM
c1ccc(-c2cn3nc(-c4ccccc4)c(-c4ccccc4)nc3n2)cc1	RORg inh 22µM
CCN1C(=O)c2cccc3c(S(=O)(=O)N(C(=O)c4ccncc4)c4ccc(OC)cc4)ccc1c23	Gal4-VP16 FLuc 7.9µM, RORg inh inconclusive
Nc1ccc(-c2nc3ccc(C(=O)O)cc3s2)cc1	Gal4-VP16 FLuc 0.63µM, RORg inh 0.56µM
NNC(=O)CC12CC3CC(C1)CC(n1ncnn1)(C3)C2	none
COc1ccc(CC(=O)N2CCc3ccccc3C2)cc1	none (no result: KinaseGlo FLuc)
CC(C)Oc1ccc(C(=O)NNC(=O)c2ccccc2C(=O)O)cc1	none
CCC(CC)C(=O)Nc1cccc(C(=O)Nc2nccs2)c1	none

Bioassay records: PubChem BioAssay, National Center for Advancing Translational Sciences (NCATS)
